# Data published in ChEMBL document CHEMBL2218924, “A broad activity screen in support of a chemogenomic map for kinase signalling research and drug discovery” (Biochem J, 2013).
# Key:
# [1] = target: BDNF/NT-3 growth factors receptor (Homo sapiens) (UniProt Q16620); details: at 10 µM
# [2] = target: T1, Tyrosine-protein kinase TXK (Homo sapiens) (UniProt P42681); details: at 1 µM
# T1 sequence (whole entry): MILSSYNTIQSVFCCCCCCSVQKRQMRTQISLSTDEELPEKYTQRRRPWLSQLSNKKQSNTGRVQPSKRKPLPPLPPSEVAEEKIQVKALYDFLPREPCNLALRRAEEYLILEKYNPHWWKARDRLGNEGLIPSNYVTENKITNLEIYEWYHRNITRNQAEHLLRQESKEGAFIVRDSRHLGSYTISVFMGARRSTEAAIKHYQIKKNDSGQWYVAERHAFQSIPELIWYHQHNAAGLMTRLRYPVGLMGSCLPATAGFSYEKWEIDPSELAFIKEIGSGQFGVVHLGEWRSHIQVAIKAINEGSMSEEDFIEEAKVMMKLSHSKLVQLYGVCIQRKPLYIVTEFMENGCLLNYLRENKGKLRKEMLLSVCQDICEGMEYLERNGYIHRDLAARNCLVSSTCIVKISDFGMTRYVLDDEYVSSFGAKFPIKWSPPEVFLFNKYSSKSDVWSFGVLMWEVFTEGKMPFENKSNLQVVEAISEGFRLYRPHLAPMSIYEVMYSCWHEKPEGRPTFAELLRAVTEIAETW
# [3] = target: T1, Tyrosine-protein kinase TXK (Homo sapiens); details: at 10 µM
# [4] = target: T2, Serine/threonine-protein kinase ULK2 (Homo sapiens) (UniProt Q8IYT8); details: at 1 µM
# T2 sequence (whole entry): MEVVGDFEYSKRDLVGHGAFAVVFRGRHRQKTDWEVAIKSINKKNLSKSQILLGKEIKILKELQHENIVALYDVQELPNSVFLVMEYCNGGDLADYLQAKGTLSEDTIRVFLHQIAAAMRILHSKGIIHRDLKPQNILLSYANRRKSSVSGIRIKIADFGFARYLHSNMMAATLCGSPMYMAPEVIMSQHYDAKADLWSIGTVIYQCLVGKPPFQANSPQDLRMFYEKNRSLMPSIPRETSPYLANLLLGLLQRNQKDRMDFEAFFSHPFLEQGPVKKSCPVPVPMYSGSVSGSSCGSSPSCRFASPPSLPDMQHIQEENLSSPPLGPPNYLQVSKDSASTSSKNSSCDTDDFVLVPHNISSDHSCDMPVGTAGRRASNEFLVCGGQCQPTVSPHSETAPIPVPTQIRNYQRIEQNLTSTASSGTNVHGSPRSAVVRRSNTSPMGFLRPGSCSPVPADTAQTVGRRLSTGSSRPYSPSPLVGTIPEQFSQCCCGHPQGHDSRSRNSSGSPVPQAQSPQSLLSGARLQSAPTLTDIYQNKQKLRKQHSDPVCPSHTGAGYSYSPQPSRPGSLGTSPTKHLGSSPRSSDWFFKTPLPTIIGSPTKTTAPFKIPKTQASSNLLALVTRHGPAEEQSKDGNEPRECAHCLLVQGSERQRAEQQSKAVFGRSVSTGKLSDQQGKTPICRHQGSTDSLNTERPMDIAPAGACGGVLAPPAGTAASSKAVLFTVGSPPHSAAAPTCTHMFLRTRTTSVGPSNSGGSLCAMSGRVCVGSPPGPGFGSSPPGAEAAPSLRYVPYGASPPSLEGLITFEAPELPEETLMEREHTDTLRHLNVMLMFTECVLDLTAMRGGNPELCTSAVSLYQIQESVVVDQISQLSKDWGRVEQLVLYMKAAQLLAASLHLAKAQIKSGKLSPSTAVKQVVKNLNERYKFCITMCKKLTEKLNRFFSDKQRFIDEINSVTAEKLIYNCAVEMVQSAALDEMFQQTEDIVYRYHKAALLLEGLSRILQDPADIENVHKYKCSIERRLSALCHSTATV
# [5] = target: T2, Serine/threonine-protein kinase ULK2 (Homo sapiens); details: at 10 µM
# [6] = target: T3, Serine/threonine-protein kinase ULK3 (Homo sapiens) (UniProt Q6PHR2); details: at 1 µM
# T3 sequence (whole entry): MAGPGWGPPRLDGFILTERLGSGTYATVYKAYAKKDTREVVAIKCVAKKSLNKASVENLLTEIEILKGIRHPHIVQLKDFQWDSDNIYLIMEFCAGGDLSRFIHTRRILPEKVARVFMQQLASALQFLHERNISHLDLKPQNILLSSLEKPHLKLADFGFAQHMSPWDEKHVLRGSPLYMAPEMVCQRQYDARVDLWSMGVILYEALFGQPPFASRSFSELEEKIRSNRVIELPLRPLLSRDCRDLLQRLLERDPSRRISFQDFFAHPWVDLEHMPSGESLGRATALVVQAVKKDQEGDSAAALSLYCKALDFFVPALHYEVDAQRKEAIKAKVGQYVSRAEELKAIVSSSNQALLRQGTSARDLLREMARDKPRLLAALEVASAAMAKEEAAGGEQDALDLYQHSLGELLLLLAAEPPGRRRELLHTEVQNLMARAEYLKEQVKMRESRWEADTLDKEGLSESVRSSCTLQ
# [7] = target: T3, Serine/threonine-protein kinase ULK3 (Homo sapiens); details: at 10 µM
# [8] = target: Serine/threonine-protein kinase VRK2 (Homo sapiens) (UniProt Q86Y07); details: at 1 µM
# [9] = target: Serine/threonine-protein kinase VRK2 (Homo sapiens) (UniProt Q86Y07); details: at 10 µM
# [10] = target: Serine/threonine-protein kinase WNK2 (Homo sapiens) (UniProt Q9Y3S1); details: at 1 µM;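 also: residual WNK2 kinase activity expressed as percent of uninhibited control, assayed in MOPS buffer at pH 7.0 containing EDTA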
# Chain of Serine/threonine-protein kinase WNK2 (Homo sapiens) (Q9Y3S1 whole entry): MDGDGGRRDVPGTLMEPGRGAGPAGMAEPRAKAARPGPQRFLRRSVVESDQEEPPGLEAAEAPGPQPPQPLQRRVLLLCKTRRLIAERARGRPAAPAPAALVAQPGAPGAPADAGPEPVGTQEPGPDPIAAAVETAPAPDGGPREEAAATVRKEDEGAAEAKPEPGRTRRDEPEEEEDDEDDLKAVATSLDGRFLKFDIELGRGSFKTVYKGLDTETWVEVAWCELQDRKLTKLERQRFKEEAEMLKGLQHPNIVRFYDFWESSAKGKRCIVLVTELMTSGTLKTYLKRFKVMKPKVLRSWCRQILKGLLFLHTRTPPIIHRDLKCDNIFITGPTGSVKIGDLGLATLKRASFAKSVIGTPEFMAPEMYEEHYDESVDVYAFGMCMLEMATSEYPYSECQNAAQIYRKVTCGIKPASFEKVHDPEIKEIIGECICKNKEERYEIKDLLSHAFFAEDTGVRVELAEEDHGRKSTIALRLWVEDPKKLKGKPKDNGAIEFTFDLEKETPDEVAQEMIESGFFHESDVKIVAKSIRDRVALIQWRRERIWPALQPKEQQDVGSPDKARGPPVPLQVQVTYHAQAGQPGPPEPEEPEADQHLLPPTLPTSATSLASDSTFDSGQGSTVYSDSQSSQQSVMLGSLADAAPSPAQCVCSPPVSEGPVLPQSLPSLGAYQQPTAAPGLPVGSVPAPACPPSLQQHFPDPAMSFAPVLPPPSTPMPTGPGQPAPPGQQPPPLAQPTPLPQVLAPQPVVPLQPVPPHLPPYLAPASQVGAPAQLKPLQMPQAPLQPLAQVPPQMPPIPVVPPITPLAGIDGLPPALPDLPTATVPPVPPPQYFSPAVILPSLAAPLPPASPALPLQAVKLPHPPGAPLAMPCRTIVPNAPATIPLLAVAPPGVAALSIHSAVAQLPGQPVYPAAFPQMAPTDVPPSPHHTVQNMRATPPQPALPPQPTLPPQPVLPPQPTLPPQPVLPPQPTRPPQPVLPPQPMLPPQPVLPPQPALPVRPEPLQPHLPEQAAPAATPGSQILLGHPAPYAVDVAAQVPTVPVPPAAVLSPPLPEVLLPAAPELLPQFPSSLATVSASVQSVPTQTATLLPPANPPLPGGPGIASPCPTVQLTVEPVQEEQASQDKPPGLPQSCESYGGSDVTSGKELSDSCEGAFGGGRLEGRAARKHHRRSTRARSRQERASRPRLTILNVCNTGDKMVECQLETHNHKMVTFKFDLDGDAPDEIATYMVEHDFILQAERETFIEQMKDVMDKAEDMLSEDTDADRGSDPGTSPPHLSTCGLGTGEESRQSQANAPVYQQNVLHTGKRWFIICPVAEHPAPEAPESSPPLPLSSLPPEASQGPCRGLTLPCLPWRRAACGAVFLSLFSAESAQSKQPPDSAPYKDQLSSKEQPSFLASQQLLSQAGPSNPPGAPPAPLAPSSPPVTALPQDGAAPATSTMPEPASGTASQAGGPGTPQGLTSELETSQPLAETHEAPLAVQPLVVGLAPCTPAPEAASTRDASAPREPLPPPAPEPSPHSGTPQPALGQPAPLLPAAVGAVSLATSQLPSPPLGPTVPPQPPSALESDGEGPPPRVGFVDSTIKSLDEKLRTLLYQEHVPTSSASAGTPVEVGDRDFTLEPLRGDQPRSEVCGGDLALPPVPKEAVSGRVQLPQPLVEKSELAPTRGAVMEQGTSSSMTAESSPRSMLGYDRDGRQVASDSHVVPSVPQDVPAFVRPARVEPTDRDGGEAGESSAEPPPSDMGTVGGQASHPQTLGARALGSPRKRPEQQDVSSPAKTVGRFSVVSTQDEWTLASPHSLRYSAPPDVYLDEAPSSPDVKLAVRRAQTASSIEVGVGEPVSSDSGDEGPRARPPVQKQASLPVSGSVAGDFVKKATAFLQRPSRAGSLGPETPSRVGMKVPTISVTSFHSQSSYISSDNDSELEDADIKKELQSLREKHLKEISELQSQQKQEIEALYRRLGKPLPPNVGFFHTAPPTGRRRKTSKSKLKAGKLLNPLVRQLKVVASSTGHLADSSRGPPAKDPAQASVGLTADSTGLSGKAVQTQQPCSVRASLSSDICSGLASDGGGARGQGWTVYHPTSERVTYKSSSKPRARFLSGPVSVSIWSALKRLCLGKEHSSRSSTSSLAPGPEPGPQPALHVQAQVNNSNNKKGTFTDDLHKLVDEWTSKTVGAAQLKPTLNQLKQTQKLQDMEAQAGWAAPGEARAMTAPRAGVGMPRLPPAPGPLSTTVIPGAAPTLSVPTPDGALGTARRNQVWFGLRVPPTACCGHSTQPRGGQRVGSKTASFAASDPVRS
# Chain of BDNF/NT-3 growth factors receptor (Homo sapiens) (Q16620 32-822 limits assumed): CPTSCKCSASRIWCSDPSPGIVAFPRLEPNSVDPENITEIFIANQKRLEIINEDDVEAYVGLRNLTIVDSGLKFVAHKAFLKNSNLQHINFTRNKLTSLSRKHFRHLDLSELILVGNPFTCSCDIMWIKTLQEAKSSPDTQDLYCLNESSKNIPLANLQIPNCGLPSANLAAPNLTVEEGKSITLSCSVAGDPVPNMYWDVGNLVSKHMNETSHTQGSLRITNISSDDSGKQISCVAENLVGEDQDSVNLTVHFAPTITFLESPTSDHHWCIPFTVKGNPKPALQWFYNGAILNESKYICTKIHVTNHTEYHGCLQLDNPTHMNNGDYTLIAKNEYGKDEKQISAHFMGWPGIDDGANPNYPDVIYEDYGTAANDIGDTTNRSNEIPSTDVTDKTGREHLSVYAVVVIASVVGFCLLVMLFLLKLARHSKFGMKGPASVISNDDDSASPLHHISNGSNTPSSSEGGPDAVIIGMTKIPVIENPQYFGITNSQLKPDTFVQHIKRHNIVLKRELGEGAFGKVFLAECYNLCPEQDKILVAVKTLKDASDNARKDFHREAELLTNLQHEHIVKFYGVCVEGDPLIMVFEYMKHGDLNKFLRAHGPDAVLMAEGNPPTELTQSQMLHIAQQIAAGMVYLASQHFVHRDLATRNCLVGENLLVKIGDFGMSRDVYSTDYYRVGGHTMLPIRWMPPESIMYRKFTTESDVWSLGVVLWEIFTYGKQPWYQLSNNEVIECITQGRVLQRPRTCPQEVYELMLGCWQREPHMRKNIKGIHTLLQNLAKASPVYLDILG
# Chain of Serine/threonine-protein kinase VRK2 (Homo sapiens) (Q86Y07 whole entry): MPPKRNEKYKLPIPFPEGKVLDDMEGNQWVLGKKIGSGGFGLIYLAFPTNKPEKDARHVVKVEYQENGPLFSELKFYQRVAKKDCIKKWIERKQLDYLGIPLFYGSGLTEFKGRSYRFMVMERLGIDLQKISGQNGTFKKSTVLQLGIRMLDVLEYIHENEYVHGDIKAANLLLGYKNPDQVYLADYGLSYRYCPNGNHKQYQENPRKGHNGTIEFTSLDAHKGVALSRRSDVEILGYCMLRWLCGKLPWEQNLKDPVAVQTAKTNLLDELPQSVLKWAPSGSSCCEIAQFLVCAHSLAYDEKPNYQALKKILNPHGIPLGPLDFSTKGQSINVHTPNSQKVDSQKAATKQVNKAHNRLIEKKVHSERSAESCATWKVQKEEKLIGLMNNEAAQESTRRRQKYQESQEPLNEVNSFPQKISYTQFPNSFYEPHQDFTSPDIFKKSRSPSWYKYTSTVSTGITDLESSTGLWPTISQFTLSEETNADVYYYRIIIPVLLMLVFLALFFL
smiles,measurement,setting,value
CC(C)c1nn(-c2c(Cl)cccc2Cl)c2nc(Cc3ccc(OCCO)cc3)[nH]c(=O)c12,residual activity,[1],79%
same,residual activity,[2],96%
same,residual activity,[3],99%
same,residual activity,[4],81%
same,residual activity,[5],49%
same,residual activity,[6],84%
same,residual activity,[7],45%
same,residual activity,[8],100% (inactive)
same,residual activity,[9],96%
same,residual activity,[10],108% (inactive)
CN(C)S(=O)(=O)c1ccc2c(c1)/C(=C/c1cc3c([nH]1)CCCC3)C(=O)N2,residual activity,[1],1%
same,residual activity,[2],92%
same,residual activity,[3],90%
same,residual activity,[4],38%
same,residual activity,[5],13%
same,residual activity,[6],11%
same,residual activity,[7],6%
same,residual activity,[9],91%
same,residual activity,[10],94% (inactive)
O=C(NC(NC(=S)Nc1ccc(F)c([N+](=O)[O-])c1)C(Cl)(Cl)Cl)C(c1ccccc1)c1ccccc1 (centres undefined),residual activity,[1],89%
same,residual activity,[2],82%
same,residual activity,[3],76%
same,residual activity,[4],96%
same,residual activity,[6],97%
same,residual activity,[7],98%
same,residual activity,[9],95%
COc1cc2nccc(Oc3ccc(NC(=S)NC(=O)c4ccccc4C)cc3)c2cc1OC,residual activity,[1],25%
same,residual activity,[2],88%
same,residual activity,[3],37%
same,residual activity,[4],101%
same,residual activity,[5],93%
same,residual activity,[6],99%
same,residual activity,[7],76%
same,residual activity,[8],93% (inactive)
same,residual activity,[9],90%
same,residual activity,[10],76% (inactive)
O=C1NC(=O)C(c2cn(CCCn3ccnc3)c3ccccc23)=C1Nc1ccccc1,residual activity,[1],18%
O=C1Nc2ccccc2/C1=C\c1c(Cl)[nH]c2ccccc12,residual activity,[1],57%
same,residual activity,[2],83%
same,residual activity,[3],74%
same,residual activity,[8],76% (inactive)
same,residual activity,[9],28%
Oc1cccc(-c2nc(N3CCOCC3)c3oc4ncccc4c3n2)c1,residual activity,[2],93%
same,residual activity,[3],92%
same,residual activity,[5],81%
same,residual activity,[7],92%
same,residual activity,[9],89%
Fc1ccc(-c2nc3n(c2-c2ccncc2)CCS3)cc1,residual activity,[2],93%
same,residual activity,[9],80%
NC(=O)c1cccc(-c2cc(Nc3ccc(OC(F)(F)F)cc3)ncn2)c1,residual activity,[6],100%
same,residual activity,[7],93%
same,residual activity,[10],124% (inactive)
CC(C)[C@H](CO)Nc1nc(Nc2cc(N)cc(Cl)c2)c2ncn(C(C)C)c2n1,residual activity,[2],63%
same,residual activity,[3],17%
same,residual activity,[6],41%
same,residual activity,[7],8%
same,residual activity,[10],87% (inactive)
Nc1ncnc2[nH]nc(Nc3ccc(F)cc3)c12,residual activity,[2],66%
same,residual activity,[3],18%
same,residual activity,[4],120%
same,residual activity,[5],95%
same,residual activity,[6],97%
same,residual activity,[7],74%
same,residual activity,[8],97% (inactive)
same,residual activity,[9],81%
same,residual activity,[10],101% (inactive)
Cc1cc(C)c(/C=C2\C(=O)Nc3ccccc32)[nH]1,residual activity,[1],-7%
same,residual activity,[2],103%
same,residual activity,[8],98% (inactive)
same,residual activity,[9],68%
CCCCc1c(-c2ccc(O)cc2)[nH]c2nccnc12,residual activity,[1],45%
same,residual activity,[4],87%
same,residual activity,[5],93%
same,residual activity,[6],73%
same,residual activity,[7],31%
O=S(=O)(NCCNC/C=C/c1ccc(Br)cc1)c1cccc2cnccc12,residual activity,[2],74%
same,residual activity,[3],61%
O=C1NC(=O)C(c2c[nH]c3ccccc23)=C1c1c[nH]c2ccccc12,residual activity,[1],24%
same,residual activity,[9],75%
CSc1nc(-c2ccc(F)cc2)c(-c2ccnc(NC(C)c3ccccc3)c2)[nH]1 (centres undefined),residual activity,[1],1%
same,residual activity,[2],86%
same,residual activity,[3],86%
same,residual activity,[9],93%
N#Cc1c(NC(=O)c2cccc3ccccc23)sc2c1CCCC2,residual activity,[2],90%
same,residual activity,[3],80%
COc1ccc2c(c1)c(C1=C(c3c[nH]c4ccccc34)C(=O)NC1=O)cn2CCCN(C)C,residual activity,[1],43%
same,residual activity,[3],73%
same,residual activity,[4],101%
same,residual activity,[5],82%
same,residual activity,[6],100%
same,residual activity,[7],59%
same,residual activity,[8],102% (inactive)
same,residual activity,[9],69%
same,residual activity,[10],107% (inactive)
Nc1nc(Nc2ccc(S(N)(=O)=O)cc2)nn1C(=O)c1c(F)cccc1F,residual activity,[1],5%
same,residual activity,[3],41%
same,residual activity,[5],39%
same,residual activity,[6],46%
same,residual activity,[7],9%
same,residual activity,[8],97% (inactive)
same,residual activity,[9],69%
same,residual activity,[10],96% (inactive)
N#C/C(=C\c1ccc(O)c(O)c1)C(=O)NCc1ccccc1,residual activity,[1],102%
same,residual activity,[3],86%
same,residual activity,[5],85%
same,residual activity,[7],86%
N#C/C(=C1/Nc2ccccc2S1)c1ccnc(NCCc2cccnc2)n1,residual activity,[1],44%
same,residual activity,[10],63% (inactive)
NC(=O)c1ccc(-c2nc(-c3ccc4c(c3)OCCO4)c(-c3ccccn3)[nH]2)cc1,residual activity,[1],68%
same,residual activity,[2],90%
same,residual activity,[3],94%
same,residual activity,[8],118% (inactive)
same,residual activity,[9],98%
O=C1Cc2c([nH]c3ccc(Br)cc23)-c2ccccc2N1,residual activity,[1],66%
same,residual activity,[8],99% (inactive)
same,residual activity,[9],90%
same,residual activity,[10],93% (inactive)
O=c1c(-c2ccc(F)cc2)c(-c2ccncc2)[nH]n1-c1ccc(Cl)cc1,residual activity,[5],102%
same,residual activity,[8],100% (inactive)
same,residual activity,[9],99%
NC(=O)Nc1sc(-c2ccc(F)cc2)cc1C(N)=O,residual activity,[1],2%
same,residual activity,[4],86%
same,residual activity,[5],36%
same,residual activity,[6],69%
same,residual activity,[7],24%
same,residual activity,[8],95% (inactive)
same,residual activity,[9],52%
O=C1Cc2c([nH]c3ccc([N+](=O)[O-])cc23)-c2ccccc2N1,residual activity,[2],49%
same,residual activity,[3],39%
same,residual activity,[4],49%
same,residual activity,[5],45%
same,residual activity,[6],75%
same,residual activity,[7],53%
O=C(Nc1ccc(Cl)cc1)c1ccccc1NCc1ccncc1,residual activity,[1],99%
same,residual activity,[4],102%
CCN1/C(=C/C(C)=O)Sc2ccc(OC)cc21,residual activity,[2],81%
same,residual activity,[3],77%
same,residual activity,[10],76% (inactive)
COc1ccc(Cl)cc1NC(=O)Nc1cc(C)nc2ccccc12,residual activity,[3],60%
same,residual activity,[5],85%
same,residual activity,[7],96%
same,residual activity,[8],98% (inactive)
same,residual activity,[9],94%
O=c1cc(N2CCOCC2)oc2c(-c3ccccc3)cccc12,residual activity,[3],69%
Cn1sc(=O)n(Cc2ccccc2)c1=O,residual activity,[2],83%
same,residual activity,[3],88%
same,residual activity,[4],90%
same,residual activity,[5],93%
same,residual activity,[6],92%
same,residual activity,[7],92%
same,residual activity,[8],98% (inactive)
same,residual activity,[9],90%
same,residual activity,[10],96% (inactive)
CC(C)N(CCC(=O)c1ccc2ccccc2c1)Cc1ccccc1,residual activity,[3],42%
same,residual activity,[7],86%
same,residual activity,[8],100% (inactive)
same,residual activity,[9],86%
c1ccc(-c2cnc(Nc3ccc(OCCN4CCCC4)cc3)s2)cc1,residual activity,[1],3%
same,residual activity,[3],60%
same,residual activity,[4],59%
same,residual activity,[5],16%
same,residual activity,[10],123% (inactive)
O=c1cc(N2CCNCC2)oc2c(-c3ccccc3)cccc12,residual activity,[3],98%
same,residual activity,[4],100%
same,residual activity,[5],95%
same,residual activity,[6],101%
same,residual activity,[7],92%
same,residual activity,[8],95% (inactive)
same,residual activity,[9],90%
COc1ccc(COc2ccc(Cc3cnc(N)nc3N)cc2OC)cc1,residual activity,[1],-12%
same,residual activity,[3],68%
Nc1ncnc2c1cnn2-c1ccccc1,residual activity,[1],97%
same,residual activity,[3],78%
same,residual activity,[4],101%
same,residual activity,[5],98%
same,residual activity,[7],91%
same,residual activity,[8],102% (inactive)
same,residual activity,[9],90%
NCCNc1ncc(C(N)=O)c(Nc2cccc(C(F)(F)F)c2)n1,residual activity,[1],29%
same,residual activity,[3],61%
same,residual activity,[6],82%
same,residual activity,[7],24%
same,residual activity,[9],43%
same,residual activity,[10],111% (inactive)
